Shown are actives, neighbours in structure and some others; about 18% of the full set was active somewhere.
LDHA block: LDHA (human) enzyme inhibition. P00338. purified LDHA, NADH/diaphorase-resazurin fluorescence; hits give low values. activity change, % (values are at about 110 or 230 µM). actives 0.15% (n = 480,000); in the data active means activity change below about -30%; inconclusive means mostly about -25% to -30%;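 further: plate controls were DMSO wells for no effect and wells without enzyme for full effect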
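Resorufin fluorescence (ex540/em590), read at 0 and 20 min after diaphorase/resazurin addition, reports the NADH left after a 5 min room-temperature reaction of 2 nM human LDH5 with 0.06 mM NADH and 0.2 mM pyruvate.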
DT40 TDP1 no CPT: qHTS for Inhibitors of human tyrosyl-DNA phosphodiesterase 1 (TDP1): qHTS in cells in absence of CPT. DT40 Tdp1-/- hTDP1 cells, no CPT, ATP luminescence, 48 h. Potency, µM (highest dose often 46.2 µM), inactives show at the top dose activity change, negative = growth inhibition, usual class: inhibitors. actives 15% (n = 420,000); further: potency means the concentration at half of the fitted maximal effect; nearly all actives have a fitted effect of over 55% in size
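No-CPT arm: Tdp1-/-;hTDP1 DT40 cells (400/well) plus compounds, incubated ≥48 hr at 37 °C. Readout CellTiter-Glo luminescence.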
RORgamma inh: inhibitors of mouse ROR gamma transcriptional activity. P51450. AID 2551. Potency, µM (highest dose often 53.6 µM), for inactives: top-dose activity change, negative = inhibition, most hits filed as inhibitors. Drosophila S2 Gal4-RORgamma UAS-luciferase reporter, 20 h. actives 5.4% (n = 310,000); further: potency means the concentration at half of the fitted maximal effect; nearly all actives have a fitted effect of over 60% in size
Target sequence (P51450 whole entry, looked up, the tested form may be a part): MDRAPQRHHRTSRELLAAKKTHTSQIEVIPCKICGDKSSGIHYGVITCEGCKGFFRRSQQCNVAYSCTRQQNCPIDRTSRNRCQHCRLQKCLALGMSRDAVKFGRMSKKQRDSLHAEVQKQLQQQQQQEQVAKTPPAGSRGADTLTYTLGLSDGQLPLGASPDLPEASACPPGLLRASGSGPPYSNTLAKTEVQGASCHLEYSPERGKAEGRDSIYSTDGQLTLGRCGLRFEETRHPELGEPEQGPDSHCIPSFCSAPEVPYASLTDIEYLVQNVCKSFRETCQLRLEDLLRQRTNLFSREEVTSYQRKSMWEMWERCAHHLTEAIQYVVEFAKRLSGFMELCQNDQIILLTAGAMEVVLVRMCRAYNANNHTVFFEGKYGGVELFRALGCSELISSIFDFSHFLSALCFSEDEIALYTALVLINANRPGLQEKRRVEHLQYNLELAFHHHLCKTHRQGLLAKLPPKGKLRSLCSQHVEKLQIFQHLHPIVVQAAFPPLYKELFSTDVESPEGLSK
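A Gal4/UAS one-hybrid system in insect cells: metallothionein-promoter Gal4–ROR gamma fusion plus Photinus luciferase reporter. Copper sulfate 700 uM final, 20 hr ambient incubation, luminescent detection after 10 min with reagent.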
DT40 TDP1 CPT: DT40-hTDP1 cell growth loss with CPT; chicken DT40 Tdp1-/-;hTDP1 cells + 20 nM CPT, ATP luminescence, 48 h; Potency, µM (top dose mostly 46.2 µM), inactives show at the top dose activity change, negative = growth inhibition, usual class: inhibitors; actives 12% (n = 420,000); AID 686979; further: potency means the concentration at half of the fitted maximal effect; nearly all actives have a fitted effect of over 55% in size
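Chicken DT40 Tdp1-/- cells stably complemented with human TDP1 were seeded at 400 cells/well in medium containing 20 nM camptothecin, exposed to pin-transferred compounds, and grown at 37 °C for at least 48 hr. Viability was read as ATP luminescence.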
VP16 counter: Gal4-VP16 reporter inhibition counter-screen. Drosophila S2 Gal4-VP16 UAS-luciferase, luminescence, 20 h. actives 3.5% (n = 310,000). AID 2546. Potency, µM (titrated, usually from 53.6 µM), for the others: at the highest dose activity, negative = inhibition, hits mostly inhibitors;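 further: Gal4-VP16 expression switched on by copper sulfate through the metallothionein promoter; potency means the concentration at half of the fitted maximal effect; nearly all actives have a fitted effect of over 50% in size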
IL1B secr inh: blocks inflammasome-driven IL-1 beta release; activity change, % at 57.5 µM; actives 4.7% (n = 360,000); THP-1 LPS/ATP IL-1B secretion, AlphaLISA, 16 h; hits give low values; in the data active means activity change below about -50%; inconclusive means mostly about -30% to -49%
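Secreted IL-1B measured by AlphaLISA bead assay after 16 h compound exposure of THP-1 cells; compounds (final up to 57.5 uM) added 1 h before LPS (250 ng/mL) and ATP (1.25 mM) stimulation; lower signal means less secretion.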
* marks the source's active call; other numbers are inactive results; ? = inconclusive; / = no result given; ! = not active in a repeat; [ ] = another dose, or the depositor's remark. Unless noted, the call rests on the fitted dose curve; in most records, active means well fitted curve in the direction sought with a large enough effect; inconclusive means small, poorly fitted or top-dose-only effect, or another doubt; inactive means no such curve, though single readings can be large; an effect the other way counts as inactive or inconclusive. Unless noted, on the % scale 0 is the no-effect control and ±100 the full control effect.

SMILES	LDHA block	DT40 TDP1 no CPT	RORgamma inh	DT40 TDP1 CPT	VP16 counter	IL1B secr inh
CCc1ccc(N2CC(c3nc4ccccc4n3CC(=O)N3CCC(C)CC3)CC2=O)cc1 (stereo unspecified)	2.5	/	/	/	/	/
CC(=O)N1CCC2(CC1)CCN(c1ccccc1)CC2	/	-4.6%	0.7%	13.2%	-9.3%	/
O=C(c1cnccn1)N1CCC2(CC1)CN(c1ccccc1)C2	/	-9.3%	-7.5%	0.2%	11.2%	/
O=C(Nc1ccccc1)c1sc(NCCc2ccccc2)nc1-c1ccc([N+](=O)[O-])cc1	-5.8	/	/	/	/	/
CC(C)c1nnc(NC(=O)c2nc(S(=O)(=O)Cc3ccccc3)ncc2Cl)s1	2.7	9.2µM*	22.4µM*	5.8µM*	11.2µM*	-103.4*
COc1ccccc1CNC(=O)Cn1ccc2c(Cl)cccc21	-0.9	/	/	/	/	/
O=C1C2ON(c3ccc(Br)cc3)C(c3cccnc3)C2C(=O)N1C1CCCCC1 (stereo unspecified)	-3.3	18.4µM*	8.7%	?	-2.7%[0.365 µM]	0.0
CSc1ccc(Cn2c(C)c(C(=O)NCc3ccc(F)cc3)sc2=O)cc1	-9.1	?	/	23.1µM*	/	?
NC(=O)c1ccc(CN(C(=O)/C=C/c2cccs2)C2CC2)cc1	-3.2	/	/	/	/	/
O=c1[nH]c(Cc2ccccn2)nc2scc(-c3ccc(Cl)cc3)c12	2.3	-18.8%	5.62µM*	?	?	-15.1
CCOC(=O)c1sc2nc(C)n(CC(=O)NCC3CCCO3)c(=O)c2c1C (stereo unspecified)	-6.5	?	-2.7%	-4.7%	-3.6%	-0.2
NNc1nc(-c2ccccc2)cc(-c2ccccc2O)n1	-5.9	?	7.08µM*	?	12.6µM*	-8.8
CN1C(=O)C(O)(CC(=O)/C=C/c2ccco2)c2cc(Br)ccc21 (stereo unspecified)	0.9	4.11µM*	?	6.51µM*	0.8%	117.2
N#C/C(=C/c1ccc(N2CCCCCC2)o1)c1cccc(F)c1	14.8	20.6µM*	1.1%	?	?	-27.2
Cc1cc(C)nc(NC2=NCCN2C(=O)NC2CCCCC2)n1	0.4	16.4µM*	-27.9%	?	12.2%	15.8
O=C(NCc1ccccc1)C(c1ccc(-c2ccccc2)cc1)n1c(=O)c(-c2cc3ccccc3[nH]2)nc2ccccc21 (stereo unspecified)	-3.7	14.6µM*	/	?	/	43.8
CCNC(=S)NCc1ccc(Cl)cc1	-4.5	-0.5%	/	-16.3%	/	7.2
Cc1cccc(NC(=S)N(CCCN2CCCC2)Cc2cccn2Cc2ccc(Cl)cc2)c1	-2.7	16.4µM*	?	?	?	-87.3*
O=C(O)C(c1c[nH]c2cc(OCc3ccccc3)ccc12)N1CCN(Cc2cccnc2)CC1 (stereo unspecified)	3.3	/	/	/	/	/
COc1ccc(N2C(=O)[C@@H]3[C@H](C2=O)[C@H]2C=CC=NN2[C@@H]3C(=O)Nc2ccc(Cl)cc2)cc1	0.8	?	14.1µM*	?	?	13.3
CCOCCN1CCN(c2c(CC)c(C)nc3cc(-c4cc(OC)cc(OC)c4)nn23)CC1	-1.4	14.6µM*	?	20.6µM*	-15.2%	?
CC(NC(=O)CCCc1c[nH]c2ccccc12)c1ccncc1 (stereo unspecified)	-11.2	/	/	/	/	/
Cc1nc(CSc2ccccc2C(=O)N2CC=C(c3ccccc3)CC2)cs1	0.9	/	/	/	/	/
COc1ccc(/C=N/NC(=O)CCn2nc(C)cc2C)cc1O	-1.2	8.3%	11.3%	0.3%	-4.5%	16.9
N#Cc1nc(-c2ccc(Cl)cc2)oc1N1CCCC1	-0.5	/	/	/	/	/
SMILES	LDHA block	DT40 TDP1 no CPT	RORgamma inh	DT40 TDP1 CPT	VP16 counter	IL1B secr inh
COc1cc(OC)c(NC2=NS(=O)(=O)C(c3ccc(C)c(C)c3)=C2C)cc1Cl	4.2	/	/	/	/	/
Cc1ccc(C(=O)Nc2ccc3c4c(cccc24)CC3)cc1[N+](=O)[O-]	-6.5	?	-1.1%	?	-12.9%	-12.9
CC(C)c1nnc(NC(=O)CSc2nnc(-c3ccco3)o2)s1	-3.3	-0.4%	11.2µM*	-2.5%	17.8µM*	35.0
Cn1cccc1/C=C1\SC(=Nc2ccccc2)NC1=O	-6.9	2.31µM*	-13.3%	2.91µM*	1.6%	139.7
O=C(Nc1cc(C(=O)Nc2ccc(S(=O)(=O)O)cc2S(=O)(=O)O)cc(C(=O)Nc2ccc(S(=O)(=O)O)cc2S(=O)(=O)O)c1)Nc1cc(C(=O)Nc2ccc(S(=O)(=O)O)cc2S(=O)(=O)O)cc(C(=O)Nc2ccc(S(=O)(=O)O)cc2S(=O)(=O)O)c1	-37.6*	-21.5%	-2.1%	?	-0.7%	/
CCc1cccc(C)c1Nc1c(-c2cccc(O)c2)nc2cnccn12	13.1	?	/	?	/	/
O=C(NCCc1ccc(Cl)cc1)c1ccc2c(c1)N(Cc1ccccc1)CCS2	-11.0	?	/	16.4µM*	/	/
CC(=O)C1C(=O)c2c(cccc2[N+](=O)[O-])C1=Nc1ccc(S(N)(=O)=O)cc1 (stereo unspecified)	4.1	?	-17.0%	18.4µM*	-0.2%	7.7
CCn1c(=O)c2cc(C(=O)N(C)c3cc(C)ccc3OC)sc2c2ccccc21	0.6	?	-2.8%	?	2.5%	-84.5*
Cc1ccc(Cn2cc(CCC(=O)NC3CCC(C)CC3)c3ccccc32)cc1 (stereo unspecified)	5.4	13µM*	/	?	/	/
CN(Cc1ccco1)C(=O)c1cc2c(s1)-c1ccc(Cl)cc1S(=O)(=O)C2	-1.7	?	14.0%	?	-24.8%	-4.1
